# Results filed as inconclusive are left out. Entries that show only a call come without a potency. Values without a mark were called inactive. The source made the active and inactive calls. Calls follow the shape of the dose curve; as a rule, active = well fitted inhibition curve with a large enough effect; inconclusive = small, poorly fitted or top-dose-only effect; inactive = flat fitted curve, though single readings scatter.
# Test system: CP335
# Experiment: qHTS profiling for inhibitors of Plasmodium falciparum proliferation (AID 504749); also: nearly all actives have a fitted effect of over 60% in size
# Details: P. falciparum in erythrocytes, SYBR Green DNA, 72 h; series mostly up to 28.7 µM
# In short: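 Three-day growth assay of blood-stage parasites in erythrocytes (0.3% parasitemia, 2.5% hematocrit) at 37 C, 5% CO2, quantified by SYBR Green DNA staining after overnight detergent lysis.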
# Potency is read from the fitted curve at half-maximal effect.
Compound,Potency,"activity, negative = inhibition"
Cc1ncsc1CCCl,inactive,–
c1ccc2c(c1)sc1ccccc12,inactive,–
CCOC(=O)CC(SP(=S)(OC)OC)C(=O)OCC (stereo not given),inactive,–
CCCC(C)(COC(N)=O)COC(N)=O,inactive,–
O=C1Nc2ccc(Cl)cc2C(c2ccccc2)=NC1O (stereo not given),inactive,–
CCCCC/C=C\C/C=C\C/C=C\C/C=C\CCCC(=O)NCC(=O)O,–,3% [at 2.67 µM]
CNC(C)(C)Cc1ccccc1,inactive,–
CCCCCCC(=O)CCCCCC/C=C/C[C@@H](O)[C@H](O)[C@@](N)(CO)C(=O)O,inactive,–
CN1C[C@H](C(=O)N[C@]2(C)O[C@@]3(O)[C@@H]4CCCN4C(=O)[C@H](Cc4ccccc4)N3C2=O)C=C2c3cccc4[nH]cc(c34)C[C@H]21,675 nM (active),–
CCC1(c2ccccc2)C(=O)N(COC)C(=O)N(COC)C1=O,inactive,–
NC(=O)CS(=O)C(c1ccccc1)c1ccccc1 (stereo not given),inactive,–
O=c1[nH]oc2c1CCNC2,inactive,–
COc1c2c(cc3c1OCO3)CCN(C)C2,inactive,–
CCCCCCCCCC(=O)O[C@H]1CC[C@H]2[C@@H]3CCC4=CC(=O)CC[C@@H]4[C@H]3CC[C@]12C,inactive,–
COP(=S)(OC)Oc1ccc(SC)c(C)c1,inactive,–
CCC(C)(C)c1ccc(O)cc1,inactive,–
O=C(Nc1ccc(Br)cc1)c1cc(Br)cc(Br)c1O,inactive,–
Clc1ccc2c(c1)C(c1ccccc1)=NCc1nncn1-2,inactive,–
C[C@]12CC[C@@H]3c4ccc(OC(=O)N(CCCl)CCCl)cc4CC[C@H]3[C@@H]1CC[C@@H]2O,inactive,–
CN1C(=O)CCS(=O)(=O)C1c1ccc(Cl)cc1 (stereo not given),inactive,–
Nc1ccccc1C(=O)O,inactive,–
O=C(O)CCCc1ccc(N(CCCl)CCCl)cc1,inactive,–
Nc1nc(N)nc(NC2CC2)n1,inactive,–
O=c1oc2ccccc2c(O)c1Cc1c(O)c2ccccc2oc1=O,inactive,–
O=C1Nc2ccc(Cl)cc2C(c2ccccc2Cl)=NC1O (stereo not given),inactive,–
O=C1c2ccccc2C(=O)C1C(=O)C(c1ccccc1)c1ccccc1,inactive,–
CC(C)=CC1C(C(=O)OCN2C(=O)C3=C(CCCC3)C2=O)C1(C)C (stereo not given),inactive,–
CN1C(=O)COc2c(C(=O)NC3CN4CCC3CC4)cc(Cl)cc21 (stereo not given),inactive,–
CCC1(CC)C(=O)C=CNC1=O,inactive,–
NCCc1ccc(O)cc1,inactive,–

# — PubChem BioAssay (NCATS)
